From PubChem BioAssay
Only some compounds are listed: those with a hit (about 3.1% of all), similar ones and a draw of the others.
TRPM1 prom inh: inhibitors of MITF-dependent TRPM1 promoter reporter, primary screen, cell-based, SK-MEL-5, single point, luciferase. SK-MEL-5 TRPM1 promoter luciferase, 24 h. inhibition, % at 12.5 µM. hit rate 0.83% among 330,000. AID 488899, 2010;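 active means mean inhibition across replicates of 60% or more, whatever share of single replicates reaches that level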
CF NFkB inh: inhibitors of PAF-induced NF-kB signaling, primary screen, cell-based, GFP fluorescence, uHTS; inhibition, % at 5 µM; hit rate 0.86% among 360,000; KKLEB NF-kB-GFP reporter, GFP fluorescence overnight;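 active means at least 50% inhibition at 5 µM, scaled per plate between neutral and stimulator controls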;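 further: PAF is a Pseudomonas aeruginosa culture filtrate used as stimulus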
Peg3 prom inh: Peg3 promoter-driven luciferase inhibitors, primary screen, cell-based, HeLa, luciferase luminescence; HeLa PEG-Prom luciferase reporter, overnight; inhibition, % at 20 µM; hit rate 1.7% among 360,000;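 active means inhibition of at least 50% at 20 µM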
KKLEB tox: cytotoxicity in KKLEB CF airway cells, primary screen, cytotoxicity control for CF NF-kB inhibitor project, cell-based, uHTS, fluorescence assay plates. KKLEB CF airway cells viability, ATPlite luminescence, overnight; active compounds read low; cells stimulated with P. aeruginosa culture filtrate. activity change (cytotoxicity), % at 5 µM. hit rate 0.36% among 360,000. AID 602141, 2011;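 active means corrected activity change at or below -50% at 5 µM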
ABHD5-PLIN5 inh: ABHD5-PLIN5 interaction inhibitors, primary screen, cell lysate, split luciferase complementation, luminescence | Perilipin-5 (Homo sapiens) + 1-acylglycerol-3-phosphate O-acyltransferase ABHD5 (Homo … | Split G. princeps luciferase complementation, 4 h | inhibition, % at 4 µM | hit rate 0.78% among 360,000;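 active means inhibition above the mean inhibition across every tested compound plus 3 SD, cut at about 22% in these data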
Target sequence (Q00G26 whole entry, looked up): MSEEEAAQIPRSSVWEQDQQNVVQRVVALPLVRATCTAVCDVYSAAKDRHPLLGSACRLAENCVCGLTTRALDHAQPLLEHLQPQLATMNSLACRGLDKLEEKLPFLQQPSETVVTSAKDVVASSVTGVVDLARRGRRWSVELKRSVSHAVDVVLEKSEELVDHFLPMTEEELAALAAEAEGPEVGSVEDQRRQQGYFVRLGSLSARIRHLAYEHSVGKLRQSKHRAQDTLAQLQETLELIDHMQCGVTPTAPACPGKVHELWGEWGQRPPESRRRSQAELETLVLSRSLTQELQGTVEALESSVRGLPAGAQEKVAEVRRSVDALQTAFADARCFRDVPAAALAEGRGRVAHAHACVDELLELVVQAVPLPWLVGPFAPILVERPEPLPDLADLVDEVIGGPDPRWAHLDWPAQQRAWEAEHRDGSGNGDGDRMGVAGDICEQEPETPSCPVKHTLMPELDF
Target sequence (Q8WTS1 whole entry, looked up): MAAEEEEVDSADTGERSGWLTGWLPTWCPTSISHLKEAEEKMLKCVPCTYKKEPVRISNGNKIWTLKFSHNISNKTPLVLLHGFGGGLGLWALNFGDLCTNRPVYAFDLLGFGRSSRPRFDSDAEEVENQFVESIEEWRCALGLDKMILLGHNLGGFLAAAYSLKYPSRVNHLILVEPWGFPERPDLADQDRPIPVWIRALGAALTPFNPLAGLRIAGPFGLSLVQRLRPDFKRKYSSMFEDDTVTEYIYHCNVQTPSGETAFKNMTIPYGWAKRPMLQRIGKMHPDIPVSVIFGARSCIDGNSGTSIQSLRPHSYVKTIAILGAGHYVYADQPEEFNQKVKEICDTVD
HIF-2a block: HIF-2a reporter inhibitors, primary screen, luminescence, 786-0 RCC cells; hit rate 0.72% among 360,000; 786-0 RCC cells HIF-2a reporter, luciferase luminescence, overnight; inhibition, % at 18.8 µM;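 active means inhibition of the luminescence signal of 40% or more relative to plate controls, in a single-dose primary screen at 18.75 µM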
Of the large screens only hits and unclear results are named; the others gave an inactive call.

COc1ccc2nc(/N=C/c3c(O)n(-c4cccc(Cl)c4)c(=O)[nH]c3=O)sc2c1	ABHD5-PLIN5 inh 23
COC(=O)[C@]12OC[C@]34C([C@@H](O)[C@@H]1O)[C@]1(C)CC(=O)C(O)=C(C)[C@@H]1C[C@H]3OC(=O)[C@H](O)[C@@H]24 (some centres not stated)	TRPM1 prom inh 71, HIF-2a block 45
CN(C)C(=S)SSC(=S)N(C)C	Peg3 prom inh 56
COC(=O)C1=C(c2cccc(OCc3ccccc3)c2)C[C@@H]2CC[C@H]1N2C(=O)NCc1ccc2[nH]ccc2c1	none
CC1OC(OC2C(O)CC(OC3C(O)CC(OC4CCC5(C)C(CCC6C5CCC5(C)C(C7=CC(=O)OC7)C(O)CC65O)C4)OC3C)OC2C)CC(O)C1O (configuration not stated)	TRPM1 prom inh 70, CF NFkB inh 70, Peg3 prom inh 107, KKLEB tox -54, HIF-2a block 72
CN1CN(c2ccccc2)C2(CCN(CCCSc3ccccc3NC(=O)/C=C/c3ccccc3)CC2)C1=O	TRPM1 prom inh 69
CC12CC[C@H]3[C@@H](CCC4(O)C[C@H](O)CCC34/C=N/NC(=O)c3ccccc3Cl)C1(O)CCC2C1=CC(=O)OC1 (some centres not stated)	none
COc1ccc(-n2nnnc2C(c2ccccc2)N2CCC(n3c(=O)[nH]c4ccccc43)CC2)cc1 (configuration not stated)	CF NFkB inh 81, Peg3 prom inh 64, KKLEB tox -70 (no result: TRPM1 prom inh)
CC(C)CCC1(CCO)C(=O)NC(=S)NC1=O	none
CSCCC(c1nnnn1-c1ccc2c(c1)OCCO2)N1CCC(n2c(=O)[nH]c3ccccc32)CC1 (configuration not stated)	CF NFkB inh 86, Peg3 prom inh 75, KKLEB tox -84 (no result: TRPM1 prom inh)
COc1ccc(NC2=NCCCS2)cc1OC	none
O=C1NCN(c2ccccc2)C12CCN(C(c1cccs1)c1nnnn1-c1ccc3c(c1)OCCO3)CC2 (configuration not stated)	none (no result: TRPM1 prom inh)
C=C(C)[C@@]12OC3(c4ccccc4)O[C@@H]1C1[C@@H]4O[C@]4(CO)[C@@H](O)[C@]4(O)C(=O)C(C)=C[C@H]4[C@@]1(O3)[C@H](C)[C@H]2OC(=O)/C=C/C=C/c1ccccc1 (some centres not stated)	CF NFkB inh 54, Peg3 prom inh 100, KKLEB tox -53
C=CCn1c(O)c(C(C)=NCc2cc(OC)cc(OC)c2)c(=O)[nH]c1=O	Peg3 prom inh 54
C=CCn1c(O)c(C(C)=NCc2ccc3c(c2)OCO3)c(=O)[nH]c1=O	none
ClCCN(CCCl)c1ccc(-n2cnc3c(Cl)ncnc32)cc1	TRPM1 prom inh 84, Peg3 prom inh 104
O=c1[nH]c2ccccc2n1C1CCN(C(c2ccccc2)c2nnnn2-c2ccc3c(c2)OCCO3)CC1 (configuration not stated)	CF NFkB inh 84, Peg3 prom inh 68, KKLEB tox -87 (no result: TRPM1 prom inh)
Cc1ccc(C2NC(=S)NC(c3ccc(C)cc3)C23C(=O)NC(=O)NC3=O)cc1 (configuration not stated)	none
CC(C)n1c(=O)c(C=Nc2cccc([N+](=O)[O-])c2)c(O)n(CCc2ccccc2)c1=O	none
CCN(CC)C(=O)c1ccc(NC(=O)CCCSc2ccccc2)cc1	none
COc1ccc(-n2c(O)c(/C=C3\C=Nc4ccc(Br)cc43)c(=O)[nH]c2=O)c(OC)c1	HIF-2a block 45
CC1(C)CC[C@]2(C)CC[C@]3(C)C4C[C@@H]5OO[C@@]6(O5)C(CCCC6(C)C)[C@]4(C)CC[C@@]3(C)C2C1 (some centres not stated)	CF NFkB inh 56
COc1cc2c(c(OC)c1OC)-c1ccc(O)cc1[C@@H](NC(C)=O)CC2	TRPM1 prom inh 65
O=C1C=C(N2CC2)c2ccccc2C1=O	CF NFkB inh 60 (no result: TRPM1 prom inh)
O=c1[nH]c2ccccc2n1C1CCN(C(CCc2ccccc2)c2nnnn2C2CCCC2)CC1 (configuration not stated)	CF NFkB inh 84, Peg3 prom inh 87, KKLEB tox -96 (no result: TRPM1 prom inh)
O=c1[nH]c2ccccc2n1C1CCN(C(c2cccs2)c2nnnn2-c2ccc3c(c2)OCCO3)CC1 (configuration not stated)	CF NFkB inh 87, Peg3 prom inh 77, KKLEB tox -79 (no result: TRPM1 prom inh)
C[C@@H]1O[C@@H](O[C@H]2C[C@@H](O)[C@]3(CO)[C@H]4[C@H](O)C[C@]5(C)[C@@H](C6=CC(=O)OC6)CC[C@]5(O)[C@@H]4CC[C@]3(O)C2)[C@H](O)[C@H](O)[C@H]1O	TRPM1 prom inh 70, CF NFkB inh 91, Peg3 prom inh 103, HIF-2a block 88
O=C1NC(=O)N(c2ccc(F)cc2)C(=O)/C1=C/c1ccsc1	ABHD5-PLIN5 inh 23
COc1ccc(C(SCC(NC(=O)OCc2ccccc2)C(=O)O)c2ccc(OC)cc2)cc1 (configuration not stated)	none (no result: TRPM1 prom inh)
COc1ccc2c3c1OC1C(=O)CC[C@@]4(O)[C@@H](C2)N(C)CC[C@]314 (some centres not stated)	Peg3 prom inh 50
Cc1cc(C)c(C)c(C(O)(C(=O)O)c2ccccc2)c1 (configuration not stated)	none (no result: TRPM1 prom inh)
COc1ccc(N=Cc2c(O)n(Cc3ccccc3)c(=S)[nH]c2=O)c(OC)c1	Peg3 prom inh 54
Cc1c(C=O)c2ccccc2n1Cc1ccc(F)cc1	none
CC(=O)OC1CC(OC2C(O)CC(OC3C(O)CC(OC4CCC5(C)C(CCC6C5CCC5(C)C(C7=CC(=O)OC7)C(O)CC65O)C4)OC3C)OC2C)OC(C)C1OC1OC(CO)C(O)C(O)C1O (configuration not stated)	TRPM1 prom inh 86, CF NFkB inh 91, Peg3 prom inh 108, KKLEB tox -53, HIF-2a block 69
CC(=O)[C@H]1CCC2C3CC[C@H]4C[C@@H](O)CC[C@]4(C)C3CC[C@@]21C (some centres not stated)	none
C=CCn1c(O)c(C(C)=NCc2cccnc2)c(=O)[nH]c1=O	none
O=c1[nH]c2ccccc2n1C1CCN(C(c2nnnn2-c2ccc3c(c2)OCCO3)C2CC2)CC1 (configuration not stated)	CF NFkB inh 84, Peg3 prom inh 78, KKLEB tox -87 (no result: TRPM1 prom inh)
